Assay results published in PubChem BioAssay (Tox21).
Where “and” joins values, the source holds several entries; their conditions need not be identical. Equal values may be shown once. Results filed as inconclusive are left out. Entries that show only a call come without a potency. A structure can be active in one record and inactive in another. Calls of active or inactive are those of the source. Unless noted, calls follow the shape of the dose curve; as a rule, active = well fitted curve in the direction sought with a large enough effect in the repeat runs; inconclusive = weak or mixed curves; inactive = no such curve, though single readings can be large; an effect the other way counts as inactive or inconclusive.

Experiments:
[1] = qHTS assay to identify small molecule agonists of the hypoxia (HIF-1) signaling pathway - cell viability counter screen (AID 1224844; calls by dose curve; also: nearly all actives have a fitted effect of over 50% in size; also: potency is read from the fitted curve at half-maximal effect)
Outline: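 HRE-bla ME-180 cells, 2,000/well in 0.5% dialyzed FBS medium, treated 17 h at 37C with compounds. Viability read in the same wells as the bla reporter, by CellTiter-Glo luminescence after 30 min at room temperature.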

[2] = qHTS assay to identify small molecule agonists of H2AX - cell viability counter screen (AID 1224847; calls by dose curve; also: nearly all actives have a fitted effect of over 30% in size; also: potency is read from the fitted curve at half-maximal effect)
Outline: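 Read-out: CellTiter-Glo luminescence, 30 min RT. Cells: wild-type CHO-K1, 1000/well, 10% FBS, plated overnight at 37C. Treatment: 15 concentrations, 3 hr, 37C, 0.76% DMSO.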

[3] = qHTS assay to identify small molecule antagonists of the estrogen related receptor (ERR) signaling pathway from Tox21 library (AID 1224848); also: nearly all actives have a fitted effect of over 50% in size; also: potency is read from the fitted curve at half-maximal effect
Outline: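 Screening used an ERR reporter line supplied by NTP, exposed for 18 h at 37 C to library compounds delivered in DMSO. Signal was luciferase luminescence developed with ONE-Glo at room temperature for 30 min.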

[4] = qHTS assay to identify small molecule agonists of the estrogen related receptor (ERR) signaling pathway from Tox21 library (AID 1224849; calls by dose curve; also: nearly all actives have a fitted effect of over 15% in size); conditions: ERR reporter cell line, ONE-Glo luciferase, 18 h
Outline: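 ERR reporter cells (NTP line) pre-incubated 6 hours at 37 C, then exposed to compounds for 18 hours at 37 C. ONE-Glo luciferase luminescence was read after 30 minutes at room temperature.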

[5] = qHTS RealTime-Glo MT Cell Viability Assay in HepG2 cells - 24 hour (AID 1224867); also: nearly all actives have a fitted effect of over 50% in size; also: potency is read from the fitted curve at half-maximal effect
Outline: (§1)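 Tox21 10K library screened in qHTS format on HepG2 cells carrying RealTime-Glo reagents. Compounds were added after a 5 h preincubation, and the luminescent signal from continuous culture was measured repeatedly during 40 h treatment.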

[6] = A CellTox Green Cytotoxicity Assay to monitor cytotoxicity in HEK293 cells - 0 hour (AID 1224869); also: nearly all actives have a fitted effect of over 50% in size
Outline: (§2)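 HEK293 cells, 600/well, were preincubated 5 hours and then exposed to compounds at 37 C for up to 40 hours. A cell-impermeant cyanine dye staining dead-cell DNA was read by fluorescence at 0, 8, 16, 24, 32 and 40 h time points.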

[7] = A CellTox Green Cytotoxicity Assay to monitor cytotoxicity in HEK293 cells - 40 hour (AID 1224871); also: nearly all actives have a fitted effect of over 45% in size; also: potency is read from the fitted curve at half-maximal effect
Outline: as §2

[8] = qHTS RealTime-Glo MT Cell Viability Assay in HEK293 cells - 16 hour (AID 1224872); also: nearly all actives have a fitted effect of over 50% in size; also: potency is read from the fitted curve at half-maximal effect
Outline: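 Luminescence generated by NanoLuc from substrate produced by living HEK293 cells served as the viability signal. Each value reflects the reading at its stated time point during continuous 40 h compound exposure at 37 C.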

[9] = qHTS RealTime-Glo MT Cell Viability Assay in HepG2 cells - 8 hour (AID 1224873); also: nearly all actives have a fitted effect of over 55% in size; also: potency is read from the fitted curve at half-maximal effect
Outline: (§3)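 HepG2 cells mixed with RealTime-Glo MT reagents (NanoLuc plus cell-permeant prosubstrate) were seeded at 600 cells/well, incubated 5 h at 37 C/5% CO2, then pinned with compounds in DMSO; nonlytic luminescence tracked viability during 40 h treatment.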

[10] = qHTS RealTime-Glo MT Cell Viability Assay in HEK293 cells - 40 hour (AID 1224874); conditions: RealTime-Glo luminescence; max response: stronger effect = lower value; also: nearly all actives have a fitted effect of over 50% in size; also: potency is read from the fitted curve at half-maximal effect
Outline: (§4)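 600 cells/well were plated with the nonlytic NanoLuc/prosubstrate reagent, pre-incubated 5 h, then given 23 nL of compound in DMSO. Incubation at 37 C for 40 h, with luminescence from viable-cell-reduced substrate read repeatedly from 0 h.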

[11] = A CellTox Green Cytotoxicity Assay to monitor cytotoxicity in HepG2 cells - 16 hour (AID 1224876); also: nearly all actives have a fitted effect of over 45% in size
Outline: (§5)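 HepG2 cells, 600/well, preincubated 5 h with CellTox Green dye, then exposed to Tox21 compounds in DMSO at 37 C for up to 40 h. Dead-cell DNA fluorescence read at the indicated time point.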

[12] = qHTS RealTime-Glo MT Cell Viability Assay in HepG2 cells - 32 hour (AID 1224877); also: nearly all actives have a fitted effect of over 55% in size; also: potency is read from the fitted curve at half-maximal effect
Outline: as §1

[13] = A CellTox Green Cytotoxicity Assay to monitor cytotoxicity in HepG2 cells - 24 hour (AID 1224878); also: nearly all actives have a fitted effect of over 45% in size; also: potency is read from the fitted curve at half-maximal effect
Outline: as §5

[14] = A CellTox Green Cytotoxicity Assay to monitor cytotoxicity in HepG2 cells - 40 hour (AID 1224879); also: nearly all actives have a fitted effect of over 40% in size; also: potency is read from the fitted curve at half-maximal effect
Outline: as §5

[15] = qHTS RealTime-Glo MT Cell Viability Assay in HEK293 cells - 0 hour (AID 1224880); also: top concentration of the series differs between compounds; nearly all actives have a fitted effect of over 45% in size
Outline: as §4

[16] = qHTS assay to identify small molecule agonists of H2AX (AID 1224845; active = well fitted activation curve with a large enough effect in the signal ratio in the repeat runs, not every such curve was filed as active; the % refers to the signal ratio)
Outline: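 Wild-type CHO-K1 cells plated overnight, then exposed 3 hr at 37C to compounds at 15 concentrations (0.76% DMSO). Lysed, then HTRF anti-pH2AX(S139)-cryptate/anti-H2AX-d2 detection after 24 hr at room temperature; emissions 665 and 620 nm.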

[17] = qHTS RealTime-Glo MT Cell Viability Assay in HepG2 cells - 40 hour (AID 1224870); also: nearly all actives have a fitted effect of over 50% in size; also: potency is read from the fitted curve at half-maximal effect
Outline: as §3

[18] = A CellTox Green Cytotoxicity Assay to monitor cytotoxicity in HEK293 cells - 24 hour (AID 1224875)
Outline: as §2

| SMILES | Potency [1] | Potency [2] | Potency [3] | activity change, positive = activation ([4]; at 42.5 µM (top of the series)) | activity change, positive = activation ([4]; at 92.4 µM (top of the series)) | Potency [5] | Potency [6] | Potency [7] | Potency [8] | Potency [9] | Potency [10] | Potency [11] | Potency [12] | Potency [13] | Potency [14] | Potency [15] | Potency [16] | max response [10] | Potency [17] | Potency [18] |
| --- | --- | --- | --- | --- | --- | --- | --- | --- | --- | --- | --- | --- | --- | --- | --- | --- | --- | --- | --- | --- |
| CN1CCc2cccc3c2[C@H]1Cc1ccc(O)c(O)c1-3 | 39.3 µM (active) and 16.3 µM (active) | inactive | 24.6 µM (active) and 18.1 µM (active) | -69.6% (inactive) and -53% (inactive) | -66.3% (inactive) | 44.1 µM (active) and 16.3 µM (active) and 23.9 µM (active) | inactive | 55.5 µM (active) and inactive | 15.7 µM (active) and 10.3 µM (active) | 49.5 µM (active) | 15.7 µM (active) and 10.3 µM (active) and 21.3 µM (active) | inactive | 49.5 µM (active) and 16.3 µM (active) | inactive | 49.5 µM (active) and 18.3 µM (active) and inactive | inactive | – | – | – | – |
| Cn1c(=O)c2c(ncn2C)n(C)c1=O | – | inactive | 61.9 µM (active) and inactive | 0.592% (inactive) | -33.2% (inactive) and 0.518% (inactive) | – | inactive | inactive | – | inactive | – | inactive | inactive | inactive | inactive | inactive | inactive | -15% (inactive) and -0.566% (inactive) and 6.55% (inactive) | – | – |
| CN(C)C(=S)SC(=S)N(C)C | 2 µM (active) and 1.23 µM (active) | 92.1 µM (active) and 31.8 µM (active) | 886 nM (active) and 1.09 µM (active) and 1.19 µM (active) | -68.6% (inactive) | -79.6% (inactive) and -76.2% (inactive) | – | inactive | 1.59 µM (active) and 3.09 µM (active) and 3.79 µM (active) | 2.24 µM (active) and 2.75 µM (active) and 6.74 µM (active) | – | 1.59 µM (active) and 1.23 µM (active) and 6.01 µM (active) | – | 1.55 µM (active) and 3.38 µM (active) | 3.17 µM (active) and 2.45 µM (active) and 2.39 µM (active) | 2.52 µM (active) and 1.38 µM (active) and 2.39 µM (active) | inactive | – | – | 1.38 µM (active) and 3.01 µM (active) | 3.99 µM (active) and 21.9 µM (active) |
| O=c1[nH]cc(F)c(=O)[nH]1 | 10.1 µM (active) and inactive | inactive | – | – | – | – | inactive | 50.8 µM (active) and inactive | – | inactive | – | inactive | inactive | – | 45.3 µM (active) and inactive | inactive | inactive | -1.84% (inactive) and 1.38% (inactive) | – | – |
| CCCCNC(=O)NS(=O)(=O)c1ccc(C)cc1 | – | inactive | inactive | 4.14% (inactive) | -14.4% (inactive) and 0.897% (inactive) | inactive | inactive | inactive | inactive | inactive | – | inactive | inactive | – | inactive | inactive | inactive | -2.16% (inactive) and 5.08% (inactive) and 4.55% (inactive) | – | – |
| Cc1c(C(=O)O)c(O)cc2c1C(=O)c1c(O)c([C@@H]3O[C@H](CO)[C@@H](O)[C@H](O)[C@H]3O)c(O)c(O)c1C2=O | inactive | 55.3 µM (active) and 56.6 µM (active) and 31 µM (active) | – | – | – | inactive | inactive | inactive | – | inactive | – | – | inactive | – | inactive | inactive | – | -10.5% (inactive) and -11.6% (inactive) and 0.861% (inactive) | inactive | – |
